The source of these data is PubChem BioAssay.

Assay [1] relates to Plasmodium falciparum Sir2 (PF13_0152, Sir2A). Briefly: Plasmodium falciparum Sir2A binding compounds – biochemical, small-molecule microarray, 635 nm fluorescence, primary screen (AID 1098).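 Also: score merges spot fluorescence intensity with its signal-to-noise ratio.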 The settings on record: fluorescence 635 nm, higher = more signal.
The nature of assay [2]: probe aDKK1 binding to arrayed compounds – biochemical, biotinylated probe, 635/667 nm fluorescence, primary screen (AID 1099).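 Also: score merges 667nm spot fluorescence with signal to noise across triplicate slides.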 To be noted: small-molecule microarray, higher = more signal.
The nature of assay [3]: probe aCHRDL2 binding to arrayed compounds – biochemical, biotinylated probe, 635/667 nm fluorescence, primary screen (AID 1100). The settings on record: small-molecule microarray, higher = more signal.
The nature of assay [4]: change in splice reporter luminescence, either direction, cell-based, HEK293, spliceosome inhibition project, primary screen (AID 1101).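 Also: HEK293 cells carrying a splicing-competent luciferase reporter gene; test concentration not given here.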 To be noted: HEK293 splicing luciferase reporter, 24 h, higher = more signal, called active from +8 up or from −8 down.
The target of assay [5] is Fibroblast growth factor 10 (Homo sapiens) (UniProt O15520). Briefly: compounds binding fibroblast growth factor 10 – biochemical, small-molecule microarray, 635 nm fluorescence, primary screen (AID 1102). The settings on record: FGF10 binding, fluorescence 635 nm, higher = more signal.
Fibroblast growth factor 10 (Homo sapiens), sequence (O15520 whole entry, looked up): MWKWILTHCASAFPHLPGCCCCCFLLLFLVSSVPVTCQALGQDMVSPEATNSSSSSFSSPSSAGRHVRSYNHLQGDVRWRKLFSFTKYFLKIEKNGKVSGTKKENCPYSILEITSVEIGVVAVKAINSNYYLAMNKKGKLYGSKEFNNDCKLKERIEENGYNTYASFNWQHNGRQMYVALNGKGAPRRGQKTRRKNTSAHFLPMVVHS
Assay [6] concerns glycogen synthase kinase-3 (GSK3A per assay name; protocol says GSK3B). Nature of the assay: compounds binding glycogen synthase kinase-3 – biochemical, small-molecule microarray, 635 nm fluorescence, GSK3A, primary screen (AID 1103). Also: the record names both GSK3A and GSK3B. To be noted: fluorescence 635 nm, higher = more signal.
Assay [7] has as its target Epidermal growth factor receptor (Homo sapiens) (UniProt P00533). Nature of the assay: compounds binding epidermal growth factor receptor – biochemical, small-molecule microarray, 635 nm fluorescence, primary screen (AID 1104).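 Also: score merges 667 nm emission intensity with spot signal to noise over triplicate slides.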 To be noted: EGFR binding, higher = more signal.
In assay [8] the target is Follistatin-related protein 3 (Homo sapiens) (UniProt O95633). Nature of the assay: compounds binding follistatin-related protein 3 – biochemical, small-molecule microarray, 635 nm fluorescence, primary screen (AID 1105).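 Also: score merges emission near 667 nm and signal to noise per printed spot across three slides.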 To be noted: FSTL3 binding, higher = more signal.
Follistatin-related protein 3 (Homo sapiens), sequence (O95633 whole entry, looked up): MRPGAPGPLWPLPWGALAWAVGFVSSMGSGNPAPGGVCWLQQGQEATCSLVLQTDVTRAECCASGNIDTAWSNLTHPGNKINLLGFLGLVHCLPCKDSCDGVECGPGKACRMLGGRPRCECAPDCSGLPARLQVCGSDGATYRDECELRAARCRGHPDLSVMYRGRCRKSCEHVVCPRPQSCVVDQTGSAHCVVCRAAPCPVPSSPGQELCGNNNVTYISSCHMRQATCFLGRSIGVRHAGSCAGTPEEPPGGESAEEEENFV
Assay [9] concerns the target Dickkopf-related protein 1 (Homo sapiens) (UniProt O94907). Briefly: small molecules binding DKK1 protein – biochemical, small-molecule microarray, 635 nm fluorescence scan, primary screen (AID 1106).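 Also: score merges emission near 667 nm with signal to noise over three replicate slides.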 To be noted: higher = more signal.
Assay [10] deals with Inhibin beta A chain (activin A). Nature of the assay: small molecules binding activin A – biochemical, small-molecule microarray, 635 nm fluorescence scan, primary screen (AID 1107).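 Also: mouse activin A protein probed at 4.33 µg/mL on printed slides; score merges bound-protein fluorescence near 667 nm with spot signal-to-noise.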 To be noted: INHBA, higher = more signal.
Assay [11] relates to Human papillomavirus type 1a protein E7 (residues 44-93). Nature of the assay: small molecules binding HPV E7 44-93 – biochemical, small-molecule microarray, residues 44-93, 635 nm fluorescence, primary screen (AID 1108).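 Also: E7 fragment applied at 1 µg/mL in TBST for 1 h at 4 C; score combines spot fluorescence with its signal to noise ratio.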 To be noted: fluorescence 635 nm, higher = more signal.
A short description of assay [12]: hepatitis C replication reporter changes, two-sided – Huh7 cells, luciferase reporter, HCV replication inhibitor project, primary screen (AID 1109).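 Also: huh7 hepatoma cells harbouring a luciferase neomycin HCV replicon reporter; luciferase luminescence as measure of HCV replicon replication; test concentration not given here.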 To be noted: Huh7 HCV replicon luciferase reporter, 48 h; higher = more signal.
The target of assay [13] is Left-right determination factor 2 (Homo sapiens) (UniProt O00292). Briefly: small molecules binding LEFTY2 protein – biochemical, small-molecule microarray, 635 nm fluorescence scan, primary screen (AID 1110). To be noted: higher = more signal.
Left-right determination factor 2 (Homo sapiens), sequence (O00292 whole entry, looked up): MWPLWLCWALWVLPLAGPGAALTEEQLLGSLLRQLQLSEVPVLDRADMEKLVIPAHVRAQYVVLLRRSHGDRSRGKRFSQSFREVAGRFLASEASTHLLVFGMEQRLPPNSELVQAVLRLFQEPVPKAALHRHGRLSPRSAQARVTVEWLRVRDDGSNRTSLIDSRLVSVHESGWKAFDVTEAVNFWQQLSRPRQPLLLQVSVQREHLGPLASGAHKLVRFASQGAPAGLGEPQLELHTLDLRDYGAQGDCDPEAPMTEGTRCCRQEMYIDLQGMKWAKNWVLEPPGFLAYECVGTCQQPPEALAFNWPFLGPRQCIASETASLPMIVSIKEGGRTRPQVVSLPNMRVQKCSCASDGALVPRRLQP
Assay [14] deals with Calmodulin-1 (Homo sapiens) (UniProt P0DP23). Nature of the assay: small molecules binding calmodulin-1 with EGTA – biochemical, small-molecule microarray, Cy5-labelled CALM1, profiling panel (AID 1111).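 Also: labelled calmodulin applied in Tris saline Tween buffer holding calcium plus EGTA and DTT.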 To be noted: Cy5-CALM1 binding fluorescence, higher = more signal.
For assay [15] the target is unchanged. Briefly: small molecules binding Ca-loaded calmodulin-1 – biochemical, small-molecule microarray, Cy5-labelled CALM1, plus calcium, artefact control for SMM control-protein annotation, profiling panel (AID 1112).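 Also: score merges spot fluorescence with signal to noise from triplicate slides.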 The settings on record: Cy5-CALM1 binding fluorescence, higher = more signal.
Assay [16] is described as follows: probe aWnt5a binding to arrayed compounds – biochemical, biotinylated probe, 635/667 nm fluorescence, primary screen (AID 1113).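 Also: score merges 667 nm fluorescence intensity with signal-to-noise per printed feature.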 To be noted: small-molecule microarray, higher = more signal.
Assay [17] is described as follows: probe aShh binding to arrayed compounds – biochemical, biotinylated probe, 635/667 nm fluorescence, primary screen (AID 1114).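 Also: probe is biotin-labelled aShh protein from a stem cell growth factor screen; measures binding of labelled protein to compounds printed on the slide; score merges feature fluorescence at 667 nm with signal-to-noise.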 To be noted: small-molecule microarray, higher = more signal.
Assay [18] can be described thus: probe aNog binding to arrayed compounds – biochemical, biotinylated probe, 635/667 nm fluorescence, primary screen (AID 1115).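 Also: probe is biotinylated aNog protein used at 0.15 µg/mL for 1 h at 4 C; z-score combines 667 nm fluorescence of each spot with its signal to noise.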 The settings on record: small-molecule microarray, higher = more signal.
The target in assay [19] is Torsin-1A-interacting protein 1 (Homo sapiens) (UniProt Q5JTV8). Nature of the assay: compound microarray binding of lysate hLAP1 – cell lysate, small-molecule microarray, COS7 lysate, 635/667 nm fluorescence, primary screen (AID 1116). To be noted: 635 nm fluorescence, higher = more signal.
Torsin-1A-interacting protein 1 (Homo sapiens), sequence (Q5JTV8 whole entry, looked up): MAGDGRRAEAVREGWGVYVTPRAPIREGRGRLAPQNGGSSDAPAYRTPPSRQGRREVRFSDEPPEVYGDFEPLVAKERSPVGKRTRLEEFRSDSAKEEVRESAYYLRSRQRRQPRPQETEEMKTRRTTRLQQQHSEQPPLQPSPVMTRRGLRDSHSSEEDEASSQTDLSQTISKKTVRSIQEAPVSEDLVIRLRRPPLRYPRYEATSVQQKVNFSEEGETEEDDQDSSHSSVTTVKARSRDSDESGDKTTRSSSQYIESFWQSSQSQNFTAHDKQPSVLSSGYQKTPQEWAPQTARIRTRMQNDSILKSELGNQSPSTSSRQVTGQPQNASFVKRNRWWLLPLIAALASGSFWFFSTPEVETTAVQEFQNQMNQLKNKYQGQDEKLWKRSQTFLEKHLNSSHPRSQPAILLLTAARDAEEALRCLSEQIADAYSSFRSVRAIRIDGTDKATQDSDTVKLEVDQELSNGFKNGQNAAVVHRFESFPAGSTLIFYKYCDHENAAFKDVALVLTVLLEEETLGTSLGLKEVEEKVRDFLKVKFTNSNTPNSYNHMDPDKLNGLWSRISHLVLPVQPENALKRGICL
In assay [20] the target is Alpha-bungarotoxin (Bungarus multicinctus) (UniProt P60615). Briefly: compounds binding labelled alpha-BTX control protein – biochemical, small-molecule microarray, Alexa647 label, 635/667 nm fluorescence, artefact control for SMM control protein annotation, profiling panel (AID 1117). The settings on record: alpha-BTX-A647 binding fluorescence, higher = more signal.
Alpha-bungarotoxin (Bungarus multicinctus), sequence (P60615 whole entry, looked up): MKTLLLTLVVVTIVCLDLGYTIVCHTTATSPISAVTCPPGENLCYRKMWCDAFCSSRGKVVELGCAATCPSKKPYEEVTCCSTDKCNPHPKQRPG

The structures appear in SMILES notation. Active and inactive are the calls of the source.

Epidermal growth factor receptor (Homo sapiens), sequence (P00533 whole entry, looked up): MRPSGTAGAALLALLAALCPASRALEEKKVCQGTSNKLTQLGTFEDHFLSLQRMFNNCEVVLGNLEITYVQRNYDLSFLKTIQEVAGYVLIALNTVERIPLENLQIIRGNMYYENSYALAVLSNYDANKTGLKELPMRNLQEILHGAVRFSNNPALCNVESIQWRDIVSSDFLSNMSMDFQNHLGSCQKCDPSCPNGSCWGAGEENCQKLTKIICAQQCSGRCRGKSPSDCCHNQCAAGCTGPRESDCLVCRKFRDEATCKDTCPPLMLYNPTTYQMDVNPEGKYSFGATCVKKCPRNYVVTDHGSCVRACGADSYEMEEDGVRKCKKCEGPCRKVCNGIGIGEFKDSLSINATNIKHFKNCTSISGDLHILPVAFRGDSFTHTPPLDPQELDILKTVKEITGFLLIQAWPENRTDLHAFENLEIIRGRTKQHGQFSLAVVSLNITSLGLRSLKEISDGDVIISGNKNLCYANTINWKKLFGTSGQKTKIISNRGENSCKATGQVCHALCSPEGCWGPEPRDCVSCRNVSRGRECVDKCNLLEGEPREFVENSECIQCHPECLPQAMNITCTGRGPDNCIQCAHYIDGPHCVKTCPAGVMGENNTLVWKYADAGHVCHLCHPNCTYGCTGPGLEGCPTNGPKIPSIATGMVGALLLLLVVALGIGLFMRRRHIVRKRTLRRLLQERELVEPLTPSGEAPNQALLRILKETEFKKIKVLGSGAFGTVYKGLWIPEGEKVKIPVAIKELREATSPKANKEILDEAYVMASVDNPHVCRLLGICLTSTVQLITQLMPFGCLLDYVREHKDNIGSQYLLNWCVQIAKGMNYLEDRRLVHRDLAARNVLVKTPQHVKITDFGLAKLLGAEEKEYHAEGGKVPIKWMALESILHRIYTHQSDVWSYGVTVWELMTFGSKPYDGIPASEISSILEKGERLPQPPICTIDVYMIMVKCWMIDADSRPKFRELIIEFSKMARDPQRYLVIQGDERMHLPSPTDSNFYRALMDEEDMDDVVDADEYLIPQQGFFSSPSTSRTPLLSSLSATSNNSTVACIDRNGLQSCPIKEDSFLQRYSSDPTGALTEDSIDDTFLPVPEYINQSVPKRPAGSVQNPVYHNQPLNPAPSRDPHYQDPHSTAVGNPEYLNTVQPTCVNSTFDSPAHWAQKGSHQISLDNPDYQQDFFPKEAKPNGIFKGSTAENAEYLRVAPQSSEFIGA
Dickkopf-related protein 1 (Homo sapiens), sequence (O94907 whole entry, looked up): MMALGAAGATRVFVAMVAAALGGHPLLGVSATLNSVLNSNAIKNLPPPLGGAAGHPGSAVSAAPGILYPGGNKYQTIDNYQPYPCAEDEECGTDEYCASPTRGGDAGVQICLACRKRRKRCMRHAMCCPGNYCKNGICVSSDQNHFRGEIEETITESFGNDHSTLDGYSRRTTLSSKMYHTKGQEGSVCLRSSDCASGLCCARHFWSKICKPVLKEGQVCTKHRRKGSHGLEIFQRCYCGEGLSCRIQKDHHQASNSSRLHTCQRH

For the compound `CC1CC/C=C\[C@H]2OC34C=CCN(CCN5CCOCC5)C(=O)[C@H]3N(C(CO)C(C)C)C(=O)[C@@H]4C2C(=O)O1` (stereo not given in full), the composite z-score is 1.5 in [1]; -0.155 in assay [2]; 0.0473 in assay [3]; -0.268 in assay [5]; 0.169 in assay [6]; -0.31 in assay [7]. The composite z-score in assay [8] was -0.239; in assay [9] it was -0.112; in assay [10] it was 1.17; in assay [11], 0.0179; in [13] it was -0.0839; in assay [14], -0.388. Besides, the composite z-score was -1.05 in [15]; -0.105 in assay [16]; 0.0469 in [17]; -0.126 in assay [18]; -0.46 in assay [19]; -0.157 in assay [20]. In addition, the z-score in assay [4] was -0.192 (inactive); in assay [12] it was -0.278.

Turning to `C=C(CCCC)C(=O)CC[C@@H](OC(C)=O)c1ccc(OCCO)cc1`, the composite z-score was 0.476 in assay [1]; -0.276 in [2]; -0.169 in assay [3]; 1.48 in [5]; -0.198 in assay [6]; -0.678 in assay [7]. The composite z-score is 0.824 in [8]; 0.268 in [9]; 0.204 in assay [10]; 0.159 in assay [11]; 0.125 in assay [13]; -0.537 in assay [14]. Further, the composite z-score in assay [15] was -1.29; in assay [16] it was -0.1; in assay [17], -0.0035; in assay [18] it was -0.113; in assay [19], 3.18; in assay [20], -0.127. The z-score in assay [4] is 3.03 (inactive); in assay [12], -1.98.

`C=CCC(OC(C)=O)[C@@H]1[C@@H](N(Cc2ccc(-c3ccccc3)cc2)C(=O)Cc2ccc(OC)cc2)c2cc(OCCCO)ccc2N1C(=O)Cc1ccc(OC)cc1` (stereo not given in full): the composite z-score in assay [1] is -0.214; in assay [2], 0.642; in [3] it was 0.327; in assay [5] it was 0.0842; in assay [6], -0.0794; in [7] it was -0.0897. In addition, the composite z-score is -0.147 in [8]; -0.191 in [9]; 1.59 in assay [10]; -0.37 in assay [11]; 0.055 in assay [13]; 0.194 in assay [14]. Also, the composite z-score in [15] was 0.7; in assay [16], 0.055; in assay [17], -0.229; in assay [18] it was -0.128; in assay [19], 0.468; in [20], 0.171. Moreover, the z-score in assay [4] is -0.581 (inactive); in assay [12], -0.496.

Turning to `C=C(COC)C(=O)CC[C@H](OC(C)=O)c1ccc(CO)o1`, the composite z-score in assay [1] is 1.44; in assay [2], -0.362; in [3], -0.566; in assay [5], 0.757; in [6] it was -0.646; in assay [7], -0.0826. The composite z-score in [8] was 0.47; in assay [9] it was 0.488; in assay [10], 1.03; in [11] it was -1.05; in assay [13], 0.451; in assay [14] it was 0.44. The composite z-score is -1.07 in [15]; -0.152 in assay [16]; -0.0709 in [17]; -0.273 in assay [18]; -0.534 in [19]; 0.706 in assay [20]. The z-score in assay [4] is -1.35 (inactive); in assay [12], 0.272.

Take `COC(=O)[C@@]1(Cc2ccc(F)cc2)[C@H]2c3cc(C(=O)N(C)C)n(CCF)c3C[C@H]2CN1C(=O)c1ccccc1`: the composite z-score in assay [1] was -0.0822; in assay [2], 0.9; in assay [3], 0.987; in assay [5] it was 0.295; in assay [6], 0.139; in [7] it was -0.0604. Also, the composite z-score was -0.0956 in assay [8]; -0.256 in [9]; 0.856 in assay [10]; -0.999 in assay [11]; -0.0571 in assay [13]; 0.838 in assay [14]. Besides, the composite z-score amounted to 0.55 in assay [15]; 0.0657 in assay [16]; 0.337 in assay [17]; 0.787 in [18]; 0.163 in assay [19]; 0.3 in [20]. In addition, the z-score was -1.66 (inactive) in assay [4] and -1.38 in assay [12].

With `CCCCN1CC=CC23O[C@@H]4/C=C\CCCOC(=O)C4[C@H]2C(=O)N(CCCCCCO)[C@@H]3C1=O` (stereo not given in full), the composite z-score was 0.502 in [1]; -0.196 in [2]; 0.663 in assay [3]; -0.764 in assay [5]; -0.755 in assay [6]; -1.08 in assay [7]. For the same compound, the composite z-score in [8] is -0.451; in assay [9], -1.75; in assay [10], 0.627; in assay [11], 0.528; in assay [13], -1.53; in assay [14], -1.12. For the same compound, the composite z-score in [15] is -0.439; in [16] it was -0.152; in assay [17], 0.0639; in assay [18], -0.346; in assay [19], 3.21; in assay [20] it was -1.09. Further, the figures for the z-score in assay [4] and in assay [12] were -1.09 (inactive) and 0.284, respectively.
